Assay results published in PubChem BioAssay (NCATS).
Inconclusive results are not listed. Entries that show only a call come without a potency. Activity calls are given as the source filed them. The call rests on the fitted dose curve; in most records, active means well fitted inhibition curve with a large enough effect; inconclusive means small, poorly fitted or top-dose-only effect; inactive means flat fitted curve, though single readings scatter.

Test system: CP203
Assay: qHTS profiling for inhibitors of Plasmodium falciparum proliferation (AID 504749); further: nearly all actives have a fitted effect of over 60% in size
Settings: P. falciparum in erythrocytes, SYBR Green DNA, 72 h; series mostly up to 28.7 µM
Source text: NIH National Institute of Allergy and Infectious Diseases [NIAID] NIH Chemical Genomics Center [NCGC] MLPCN Grant: None Assay Provider: Xinzhuan Su, NIAID NCGC Assay Overview: Plasmodium falciparum is a virulent malarial parasite that kills 1-2 million people worldwide each year. Transmitted by mosquitoes, the sporozoite form of the parasite enters the blood stream to infect hepatocytes, where they become merozoites that infect red blood cells (erythrocytes). Within erythrocytes, merozoites begin a […] cycle of growth and division, after which the parasite is released to infect new red blood cells. Gametocytes, which form within erythrocytes as well, circulate in the bloodstream and are ingested by the mosquito, thereby completing the life cycle. To profile malarial isolates for differential chemical responses and to identify inhibitors of malarial growth, an assay that measures P. falciparum growth and replication within erythrocytes was employed. This assay uses a DNA binding fluorescent dye (SYBR Green) to detect parasite DNA following cell lysis. Because mature erythrocytes lack DNA, only Plasmodium-derived DNA is detected.
NCGC Assay Protocol Summary: The SYBR Green viability assay was adapted from a method described previously (Plouffe et al., 2008). For screening 3 ul culture medium was dispensed into 1536 well black clear bottom plates (Aurora Biotechnologies) using a Multidrop Combi (Thermo Fisher Scientific Inc.), 23 nL compounds in DMSO were added by a pin tool (Kalypsys), and 5 ul of erythrocytes infected with P. falciparum (0.3% parasitemia, 2.5% hematocrit final concentration) were added. The plates were incubated at 37 C in a humidified incubator in 5% CO2 for 72 h, and 2 ul lysis buffer (20 mM Tris HCl, 10 mM EDTA, 0.16% saponin, 1.6% triton X, 10X SYBR Green I supplied as 10,000X […] by Invitrogen) was added to each well. The plates were mixed for 25 sec with gentle shaking and incubated overnight at room temperature in the dark. The following morning, fluorescence intensity at 485(14) nm excitation and 535(25) nm emission wavelengths was measured on an EnVision (Perkin Elmer) plate reader. Plate reads were normalized relative to the control inhibitor (0.29 uM artemisinin) and vehicle (DMSO) wells present on each plate and then corrected by an algorithm using vehicle-only control plates at the beginning and end of the compound plate stack.
Potency means the concentration at half of the fitted maximal effect.

Row | Compound | Potency
1 | CC[N+](C)(C)c1cccc(O)c1 | inactive
2 | NCCCNCCSP(=O)(O)O | inactive
3 | Brc1c(NC2=NCCN2)ccc2nccnc12 | inactive
4 | CN(C)CCN(Cc1cccs1)c1ccccn1 | 12 µM (active)
5 | O=c1[nH]c(=O)n([C@H]2C[C@H](O)[C@@H](CO)O2)cc1Br | inactive
6 | CCCN(CCC)CCc1cccc2c1CC(=O)N2 | inactive
7 | NS(=O)(=O)c1cc2c(cc1Cl)NC(C1CC3C=CC1C3)NS2(=O)=O (stereo not given) | inactive
8 | NC(Cc1ccc(Cl)cc1)C(=O)O (stereo not given) | inactive
9 | O=C(O)CP(=O)(O)O | inactive
10 | C[N+](C)(C)CCOC(N)=O | inactive
11 | CC(N=C(NC#N)Nc1ccncc1)C(C)(C)C (stereo not given) | inactive
12 | CCN(CC)CC(=O)Nc1c(C)cccc1C | inactive
13 | OC(CCN1CCCCC1)(c1ccccc1)C1CCCCC1 (stereo not given) | inactive
14 | Nc1nc(N)c2nc(-c3ccccc3)c(N)nc2n1 | inactive
15 | C#CCN(C)CCCOc1ccc(Cl)cc1Cl | inactive
16 | CCCCNC(=O)NS(=O)(=O)c1ccc(C)cc1 | inactive
17 | CN1CCN(C2=Nc3ccccc3Oc3ccc(Cl)cc32)CC1 | inactive
18 | CCCCCN(CCCCC)C(=O)C(CCC(=O)O)NC(=O)c1ccc(Cl)c(Cl)c1 (stereo not given) | inactive
19 | CC(C(=O)O)c1ccc(CC2CCCC2=O)cc1 (stereo not given) | inactive
20 | CCCCOCCOCCOCc1cc2c(cc1CCC)OCO2 | inactive

Row | Compound | Potency
21 | CCCOc1ccccc1-c1nc2n[nH]nc2c(=O)[nH]1 | inactive
22 | CNC1(C)C2CCC(C2)C1(C)C (stereo not given) | inactive
23 | CN1CCN(CC(=O)N2c3ccccc3C(=O)Nc3cccnc32)CC1 | inactive
24 | CCN(CC)CCOCCOC(=O)C1(c2ccccc2)CCCC1 | 6.75 µM (active)
25 | COC(=O)[C@@H](N)Cc1ccc(O)c(O)c1 | inactive
26 | Nc1ncn([C@@H]2O[C@H](CO)[C@@H](O)[C@H]2O)c(=O)n1 | inactive
27 | CCN1CCc2nc(N)oc2CC1 | inactive
28 | CN1C[C@H](C(=O)N[C@]2(C)O[C@@]3(O)[C@@H]4CCCN4C(=O)[C@H](Cc4ccccc4)N3C2=O)C[C@@H]2c3cccc4[nH]cc(c34)C[C@H]21 | 10.7 µM (active)
29 | CC(=O)Nc1nnc(S(N)(=O)=O)s1 | inactive
30 | CN(C)CC/C=C1\c2ccccc2COc2ccccc21 | 13.5 µM (active)
31 | CCn1cc(C(=O)O)c(=O)c2cc3c(cc21)OCO3 | inactive
32 | Cc1ccc(S(=O)(=O)NC(=O)NN2CCCCCC2)cc1 | inactive
33 | Cc1ccc(=O)n(-c2ccccc2)c1 | inactive
34 | C[N+](C)(C)CCCCCCCCCC[N+](C)(C)C | 1.69 µM (active)
35 | CCCCNc1ccc(C(=O)OCCN(C)C)cc1 | inactive
36 | OCCN1CCN(CC/C=C2/c3ccccc3Sc3ccc(C(F)(F)F)cc32)CC1 | 9.53 µM (active)
37 | CC1=C(C)C(=O)C(CCCCC#CCCCC#CCO)=C(C)C1=O | 15.1 µM (active)
38 | COc1cc2c(cc1OC)-c1cc(=Nc3c(C)cc(C)cc3C)n(C)c(=O)n1CC2 | 7.57 µM (active)
39 | Cc1nc2c([nH]1)c(=O)n(C)c(=O)n2Cc1ccco1 | inactive
40 | O=C(CCNNC(=O)c1ccncc1)NCc1ccccc1 | inactive
